Screens deposited in PubChem by National Center for Advancing Translational Sciences (NCATS).
CCT modulator = modulators of cytosolic chaperonin (CCT/TRiC) activity; activity change, % (concentration not given with the values), hits read low; hit rate 0.3% among 360,000; purified chaperonin ATPase assay, HTRF ADP detection, 30 min; in the data active means activity change below about -30%; further: on the % scale 0 is the no-effect control and ±100 the full control effect
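TRiC at 40 or 20 nM final (batch-dependent) in 30 mM Tris pH 7.4, 100 mM KCl, 5 mM MgCl2, 1 mM DTT, with compound at single 76 uM and 10 uM ATP, 30 min at 37 deg C. ADP detected by HTRF Transcreener, 665/615 ratio.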
Anesthetic bind = binds horse apoferritin like a general anesthetic. apoferritin/1-aminoanthracene competitive binding, fluorescence. AID 485281. Potency, µM (series often up to 77.5 µM), without a hit: at the highest dose activity change, negative = displacement, actives largely listed as inhibitors. hit rate 0.074% among 350,000. P02791; further: potency means the concentration at half of the fitted maximal effect; on the % scale 0 is the no-effect control and ±100 the full control effect; nearly all actives have a fitted effect of over 20% in size
Target sequence (P02791 2-175 limits assumed): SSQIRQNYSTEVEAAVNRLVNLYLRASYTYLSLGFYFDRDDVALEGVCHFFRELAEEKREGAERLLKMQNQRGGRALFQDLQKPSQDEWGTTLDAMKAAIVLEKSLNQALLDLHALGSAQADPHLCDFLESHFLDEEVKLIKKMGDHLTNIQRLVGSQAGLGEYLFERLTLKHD
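Apoferritin-based anesthetic binding model; compound displacement of fluorescent 1-AMA measured as endpoint fluorescence after 10 minutes at room temperature, scaled to free-ligand and complex controls.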
Mito fusion yeast = inhibitors of mitochondrial division or activators of mitochondrial fusion; hit rate 0.23% among 320,000; AID 485298; S. cerevisiae fusion-defective mutant growth rescue, CellTiterGlo 48 h; Potency, µM (highest dose often 46.1 µM), inactives show top-dose growth rescue (activation), actives largely listed as activators; further: potency means the concentration at half of the fitted maximal effect; % of control where 0% means no effect; nearly all actives have a fitted effect of over 45% in size
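Yeast fusion mutant, YPEG (non-fermentable carbon), compound, 48 h at 37C non-permissive; CellTiterGlo added, 10 min RT, luminescence read. Rescued growth = division inhibition.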
TDP-43 yeast inh = inhibitors of TDP-43 toxicity in yeast. TDP-43 expressing yeast growth rescue, BacTiter-Glo, 24 h. Potency, µM (top dose mostly 46.1 µM), without a hit: at the top dose growth rescue (activation), actives largely listed as activators. hit rate 1.8% among 410,000. AID 652104; further: potency means the concentration at half of the fitted maximal effect; % of control where 0% means no effect; nearly all actives have a fitted effect of over 50% in size
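In this qHTS, compounds that restore growth of yeast expressing TDP-43 appear as activators. Cells (OD600=0.02, galactose medium, raffinose-pregrown) are incubated with compound 24 hr at 30 deg C and growth is quantified by BacTiter-Glo.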
aSyn yeast inh = rescues yeast growth from alpha-synuclein toxicity; Yeast expressing alpha-synuclein, growth rescue, BacTiter-Glo, 24 h; Potency, µM (top dose mostly 46.1 µM), inactives show at the top dose growth rescue (activation), usual class: activators; hit rate 0.14% among 370,000; AID 652106; further: potency means the concentration at half of the fitted maximal effect; % of control where 0% means no effect; nearly all actives have a fitted effect of over 65% in size
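Screening used galactose-induced yeast with toxic alpha-synuclein levels, exposed to compound for 24 hr at 30 deg C. Cell growth, read with BacTiter-Glo luminescence, gave the measured signal.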
pAkt inh = inhibitors of Akt phosphorylation; Neuro2A IGF-stimulated pAkt S473 HTRF, 20 min; stronger effect = lower value; activity change, % for hits at 50 µM; hit rate 0.32% among 360,000; AID 651550; in the data active means activity change below about -80%; inconclusive means mostly about -51% to -80%; further: on the % scale 0 is the no-effect control and ±100 the full control effect
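Neuro2A cells in DMEM with 0.5% FBS, overnight at 37 deg C, given compound at single 50 µM final, then IGF (6 nM final) for 20 min at 37 deg C. Lysed; phospho-Akt Ser473 by HTRF after 24 h, 665/615 ratio.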
Numbers without * were called inactive; i = inactive; ? = inconclusive; / = no result shown; ! = not active in a repeat; [ ] = remark or other dose. A selection: hits, their analogues and other compounds. The true share with any hit is near 2.5%. Unless noted, the call rests on the fitted dose curve; in most records, active means well fitted curve in the direction sought with a large enough effect; inconclusive means small, poorly fitted or top-dose-only effect, or another doubt; inactive means no such curve, though single readings can be large; an effect the other way counts as inactive or inconclusive.

SMILES | CCT modulator | Anesthetic bind | Mito fusion yeast | TDP-43 yeast inh | aSyn yeast inh | pAkt inh
CC1(C)Cc2cccc(C(=O)Nc3ccc(Cl)cc3)c2O1 | 0 | 1% | 16% | 18µM* | -18% | i
CCC/C=C1/CCCOC(C(=O)NCC2CC2)(C(F)(F)F)C1 (stereo not drawn) | / | 1% | / | / | / | /
COc1ccc(N2C(=O)C(Cl)=C(N(CCO)Cc3ccccc3)C2=O)cc1 | -1 | ? | -1% | ? | 4% | -112%*
COc1ccc(CCN=c2c([N+](=O)[O-])nn(-c3cccc(C)c3)n2O)cc1OC | -2 | -11% | 1% | 18µM* | -1% | i
CC1CCN(S(=O)(=O)c2ccc3c(ccc(=O)n3CC(=O)Nc3ccc(C(C)C)cc3)c2)CC1 | / | ? | / | 3% | 28% | /
COC1=C(OC)C(=O)c2ccccc2C1=O | / | / | 26µM* | / | 10% | /
Cc1cc(Nc2cccc(C(F)(F)F)c2)nc2ccc(NC(=O)c3cccc(Cl)c3)cc12 | / | 98% | / | 18µM* | / | /
COC(=O)c1c(-c2ccc(OC)cc2)sc2ccc(OC)cc12 | -4 | / | / | 22% | 0% | i
Cn1nnc2c(N3CCN(c4ccccc4F)CC3)ncnc21 | / | -2% | / | 30% | / | /
S=C(c1ccc(-c2cc(Cl)ccc2Cl)o1)N1CCCCC1 | -2 | 7% | -1% | 12% | -19% | i
Clc1cnc(N/N=C/c2cccs2)c(Cl)c1 | 3 | 2% | -20% | ? | -12% | -104%*
O=C(Nc1ccccc1)N1CCCC(c2nc(-c3ccc(F)cc3)no2)C1 (stereo not drawn) | 1 | -22% | 1% | ? | 16% | i
Cc1ccc(Cn2c(C(CO)Nc3nc(-c4ccc(Cl)c([N+](=O)[O-])c4)cs3)nc3ccccc32)cc1 (stereo not drawn) | 2 | / | / | 25µM* | ? | i
COc1ccc2c(c1OC)C(=O)NC(C)=C(C(=O)OC(C)(C)C)C2O (stereo not drawn) | -2 | 42% | 0% | 16% | 16µM* | i
CCn1nccc1C(=O)Nc1ccccc1OC | 1 | -4% | 6% | 25% | 3% | i
O=C(CSc1ccccc1)Nc1ccncc1 | 0 | -17% | 3% | 8% | -2% | -139%*
CN1CCN(C(=O)C(C(=O)c2ccc(F)cc2)n2ccccc2=O)CC1 (stereo not drawn) | 0 | -17% | -1% | 4% | 3% | -99%*
CCNC(=O)n1nccc1C(C)Oc1ccc(Cl)cc1 (stereo not drawn) | -1 | ? | 0% | 11µM* | -12% | i
CCOc1ccc(OCCC(=O)NNC(=O)c2nn(C)c(=O)c3ccccc23)cc1 | -4 | -7% | 1% | 6% | 9% | i
Cc1cc(C)cc(NS(=O)(=O)c2ccc3oc(=O)ccc3c2)c1 | -31* | -16% | 9% | -11% | -3% | i
CCC1CCCCN1S(=O)(=O)c1ccc2c(c1)CCCN2C(C)=O (stereo not drawn) | / | -7% | / | ? | / | /
C/C(=N\NC(=S)NCc1ccccc1)c1ccc2c(c1)OCCO2 | 0 | -5% | 27% | 13µM* | -2% | i
Cc1cc(C)n2c(Nc3ccccc3)c(-c3ccc(C)o3)nc2n1 | / | / | / | / | -15% | /
Cc1ccc(-c2csc(N/N=C/c3ccco3)n2)cc1 | 1 | -17% | -17% | 7% | -18% | i
CC(=O)Nc1ccc(NC(=O)c2nc(SCc3ccccc3F)ncc2Cl)cc1 | / | / | / | / | 32µM* | /
SMILES | CCT modulator | Anesthetic bind | Mito fusion yeast | TDP-43 yeast inh | aSyn yeast inh | pAkt inh
CCc1cccc2sc(N3CCN(C(=O)C4CC4)CC3)nc12 | / | -15% | / | 11µM* | / | /
CCCn1c(C)nc2c(NCCCN(CCO)CCO)nc(C)nc21 | / | 3% | / | / | / | /
O=C(O)c1cncc(C#CCC2CCCCC2)c1 | -7 | -11% | 1% | 14µM* | 3% | i
CCCCCN(CCCCC)c1ccc(/C=C/c2ccnc3ccccc23)cc1 | / | / | / | / | -10% | /
CN(C)CCNc1nc(-c2ccccc2F)c2sccc2n1 | -2 | / | / | -10% | -4% | i
CC(C)C[C@@H](C(=O)N[C@@H](Cc1c[nH]c2ccccc12)C(N)=O)N1C[C@]2(CCCN2C(=O)[C@H](Cc2ccccc2)NC(=O)[C@H](Cc2ccccc2)NC(=O)[C@H](CCC(N)=O)NC(=O)[C@H](CCC(N)=O)NC(=O)[C@@H]2CCCN2C(=O)[C@H](CCCCN)NC(=O)[C@@H]2CCCN2C(=O)[C@@H](N)CCCNC(=N)N)CC1=O | / | -9% | / | / | / | /
COc1ccc([C@H]2CC(=O)C=C(c3ccc4ccccc4c3)C2)cc1OC | 0 | / | 11% | 16µM* | 10% | i
O=C(c1cc2cc(F)ccc2[nH]1)N1CCc2ccccc21 | 0 | -10% | 16% | 10% | 4% | i
Cc1cc(C)nc(NC(=O)Cc2ccc([N+](=O)[O-])cc2)c1 | -34* | -13% | -7% | 4% | -20% | i
O=C(Nc1ccon1)c1cccc(C(F)(F)F)c1 | -3 | -7% | -2% | -14% | 0% | i
O=C(O)C1CCCCC1C(=O)Nc1ccc2c(c1)OCCO2 (stereo not drawn) | 0 | -21% | 1% | -13% | -10% | i
O=c1n(Cc2ccc([N+](=O)[O-])cc2)c2ccccc2c2nc(-c3ccccc3)nn12 | / | 6% | / | -5% | / | /
CCOc1ccc(C(=O)NCC(=O)OCc2c(F)cccc2Cl)cc1OCC | -1 | 5% | 0% | -9% | 0% | i
O=C(CCC1N=C2c3ccccc3N=C(SCC(=O)Nc3ccc(F)cc3)N2C1=O)NCc1cccs1 (stereo not drawn) | / | -20% | / | 35µM* | / | /
Cc1ccc(C2OC(=O)c3ccccc32)cc1 (stereo not drawn) | 2 | ? | -5% | 35µM* | 2% | i
Cc1cccc(N2CCN(S(=O)(=O)c3cccc4nonc34)CC2)c1C | -15 | 3% | 11% | 28µM* | 3% | i
O=C(Cn1cc(SCc2cccc(Cl)c2)c2ccccc21)N1CCOCC1 | 0 | 3% | 8% | 35µM* | ? | i
N#Cc1nc(-c2cccs2)oc1NCCc1ccccc1 | 0 | 58% | 21% | -20% | 17% | i
Cc1ccc2c(c1)CCCN2C(=O)c1cnn2c1NC(=C1CC1)C=C2C(F)F | / | / | / | / | -1% | /
OC(c1cccc(Cl)c1)c1nc(-c2ccccc2)cs1 (stereo not drawn) | 1 | / | / | 14µM* | ? | i
COc1cccc(-c2cc(NC=O)c3ncc(-c4ccc(OC)c(OC)c4)n3c2)c1 | -1 | / | / | ? | -8% | i
O=C(Nc1ccc(C(F)(F)F)cc1)C1CCN(c2cnccn2)CC1 | -1 | -7% | -4% | 16µM*! | -8% | i
CCc1ccccc1NS(=O)(=O)c1ccc2c(c1)CCCN2C(=O)C1CCC1 | / | 159% | / | 27% | / | /
CCNC(=O)C(C)Oc1ccc(Cl)cc1Cl (stereo not drawn) | -13 | 0% | -2% | -21% | 3% | i
CCOC(=O)c1ccc(NC(=O)CN(C)S(=O)(=O)c2ccc(Br)s2)cc1 | 0 | 3% | ? | 12% | 3% | i
